{"source": "PubChem BioAssay AID1508600", "about": "(Functional Genomics Laboratory (NCATS/FGL), 2020)", "note": "Out of some 53,000 sequences screened, about 3,700 (7%) were called active.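 How the source made its calls: active means gene knockdowns whose robust z-score for IL-1 alpha signal is at least 2 or at most -2, so actives lie on both sides; inactive means the rest.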 Many of the other results were omitted from the sample, so actives are more common in it than they were."}
{"experiment": "Components of the Cytosolic LPS Sensing Pathway: Gene Identification via Genome-wide siRNA Screen;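 further: robust z of the log signal after scaling to non-targeting control siRNA wells of the plate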", "conditions": "RAW264.7 macrophages, IL-1a HTRF, actives lie on both sides, screened at 100 nM (by protocol), cells primed 5 h with Pam3CSK4 first", "in_short": "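RAW264.7; siRNA 100 nM final, RNAiMAX, 48h 37 degrees C; Pam3CSK4 5 h; LipidA + TransIT-TKO 24 h; IL-1a HTRF; CellTiter-Glo viability; robust z vs negative-control median.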"}
{"sequence": "GCCUCAUUUGAUCAAUGUCTT against Actr2", "z-score": "1.86 (inactive)"}
{"sequence": "GGCAUUGUGAAAUCCUAUUTT against Lhx5", "z-score": "-1.31 (inactive)"}
{"sequence": "GGUGGAGUGAUACGAAGAGTT against Radx", "z-score": "1.21 (inactive)"}
{"sequence": "CCAUUGAACAGCAGAUUGGTT against Atp7a", "z-score": "0.81 (inactive)"}
{"sequence": "GCUCCAAUAGCGUAUAUUATT against Pigt", "z-score": "-0.75 (inactive)"}
{"sequence": "CCAUUUAUUUGGACUUGUATT against Lig4", "z-score": "0.303 (inactive)"}
{"sequence": "CCUGUUGUAUUGUUUAGCGTT against Ago2", "z-score": "-0.402 (inactive)"}
{"sequence": "GGACCUGUCUUCAUUGGAGTT against Ngb", "z-score": "0.981 (inactive)"}
{"sequence": "GCAACAAAAGGCCUAAUCATT against 4930550C14Rik", "z-score": "-1.74 (inactive)"}
{"sequence": "GGACAAAGUCUAGAAACUATT against Lrrc2", "z-score": "0.26 (inactive)"}
{"sequence": "GGCGCACAAUCAAGAUCUUTT against Col4a4", "z-score": "0.385 (inactive)"}
{"sequence": "CCAACAAAAACGUACUUUGTT against 9530091C08Rik", "z-score": "1.24 (inactive)"}
{"sequence": "GGAGAUCCAAGAGAAAUUUTT against Csf3r", "z-score": "1.18 (inactive)"}
{"sequence": "CCAAGUCUACCUCUAUUUUTT against Pbsn", "z-score": "1.77 (inactive)"}
{"sequence": "GCGGAAUUUGGUUUCUAUUTT against Etv2", "z-score": "-0.432 (inactive)"}
{"sequence": "CCAUCUGAUUAAUGGCUUCTT against Tm7sf2", "z-score": "1.03 (inactive)"}
{"sequence": "CGGUACAGGGUAAAGGACATT against Prss41", "z-score": "0.00568 (inactive)"}
{"sequence": "GGAACAGUCCUACUGAUAUTT against Cdkn1a", "z-score": "-0.271 (inactive)"}
{"sequence": "GCCACACAGUGUGAUCCAATT against Nrip2", "z-score": "-1.33 (inactive)"}
{"sequence": "GGAUGGACCUUCAGAAAAGTT against Srrm4", "z-score": "-1.63 (inactive)"}
{"sequence": "GCAAAGUUGGUGACGUGAUTT against Pole2", "z-score": "-2.15 (active)"}
{"sequence": "CCCAUGUAAGGAUGUGUCGTT against Frmd5", "z-score": "0.761 (inactive)"}
{"sequence": "GGCCAACUCUAUUUUGAAGTT against Lrp2bp", "z-score": "0.362 (inactive)"}
{"sequence": "GGCAGAUCUAUUUAUGGUATT against Ccer1", "z-score": "0.229 (inactive)"}
{"sequence": "UCGAGUGAAGCAGUCUCCATT against Fam189a1", "z-score": "-2.13 (active)"}
{"sequence": "GGAAGAUGCCUACUUCAGATT against 4632433K11Rik", "z-score": "2.5 (active)"}
{"sequence": "GGAGUGAAGGUUCAGAUCCTT against Asic2", "z-score": "3.1 (active)"}
{"sequence": "GGAUGUAAGGCCUUUUUUATT against Esr2", "z-score": "0.676 (inactive)"}
{"sequence": "GCCCAUCACUUAUAGUGGGTT against Usf2", "z-score": "-0.799 (inactive)"}
{"sequence": "GGACUUAUCACUAUUUGCATT against Dlgap3", "z-score": "0.782 (inactive)"}
{"sequence": "GGACCAGCUGAAGAUGGGATT against Pced1b", "z-score": "-1.1 (inactive)"}
{"sequence": "GCCUUAAAAGACCUGACGUTT against Abca8b", "z-score": "2.12 (active)"}
{"sequence": "GGGAAAAGUAUCCUCUGUUTT against Olfr877", "z-score": "-0.968 (inactive)"}
{"sequence": "GCGAUUCAGAGACCUAUGGTT against Aven", "z-score": "-2.22 (active)"}
{"sequence": "GGAUAAUGAUGUGAAAGGCTT against Mrps30", "z-score": "0.984 (inactive)"}
{"sequence": "GGAGAUCCUGGAAGACUUCTT against Ocstamp", "z-score": "2.18 (active)"}
{"sequence": "GGAGUUAAACCACUCAAGATT against Ceacam11", "z-score": "-0.262 (inactive)"}
{"sequence": "GGCACGAUUUGCUUAUUUUTT against Usf2", "z-score": "0.0682 (inactive)"}
{"sequence": "GGAGUGUGAGGUCCUCUCUTT against Sdsl", "z-score": "1.85 (inactive)"}
{"sequence": "CCCUAAUAAAUUCCAAAUCTT against H2-Ke6", "z-score": "1.81 (inactive)"}
{"sequence": "GGACGUGUUUGGGAUUGUUTT against Csad", "z-score": "-0.765 (inactive)"}
{"sequence": "GGAGACCUUACCACUUGAATT against Ephx1", "z-score": "-1.2 (inactive)"}
{"sequence": "GAUGUUUCAGAACAUUCUUTT against Cadps", "z-score": "0.436 (inactive)"}
{"sequence": "GGAGGUGUUCAUUGAAGUCTT against Nudcd2", "z-score": "-0.356 (inactive)"}
{"sequence": "CCAUGAAAAACUUAGUGUGTT against Trim37", "z-score": "0.682 (inactive)"}
{"sequence": "GGCAAGCUGAAGAUGAACATT against Ntn1", "z-score": "-1.14 (inactive)"}
{"sequence": "GCUCUUUCUAGCCCUUCCCTT against Spry3", "z-score": "-0.915 (inactive)"}
{"sequence": "GGGUCUCAGCAGUGCAAACTT against Txnip", "z-score": "-0.486 (inactive)"}
{"sequence": "GCCAAAUUGUCCCGGGCAUTT against Usp39", "z-score": "0.457 (inactive)"}
{"sequence": "GCCCACAGUCAUUAAACUATT against Nipal4", "z-score": "0.723 (inactive)"}
{"sequence": "GGCAAAGAUUCCAAAAGAGTT against Bsdc1", "z-score": "-1.59 (inactive)"}
{"sequence": "GGGCCAAUUCUGAAACUUGTT against Il1f5", "z-score": "0.669 (inactive)"}
{"sequence": "GGCAGCAGAGAACAAGAAATT against Serbp1", "z-score": "-1.43 (inactive)"}
{"sequence": "GGCUUGUUCAAGAGAAGAUTT against Slc25a41", "z-score": "0.177 (inactive)"}
{"sequence": "CCGAUUUUGUGGCCUCAUGTT against Emg1", "z-score": "-0.578 (inactive)"}
{"sequence": "GGCUAGAAUGCACAUUUUATT against Tmem65", "z-score": "-1.26 (inactive)"}
{"sequence": "GGACGUGGGCUCUCUAGAUTT against S100a13", "z-score": "1.81 (inactive)"}
{"sequence": "GGUGACACACUAGUAGACUTT against Sclt1", "z-score": "3.47 (active)"}
{"sequence": "GGCAAAUUUUUGGAGAUGUTT against Hspa4", "z-score": "0.931 (inactive)"}
{"sequence": "GGCUGGAGAAGUAAUGAUATT against Sp100", "z-score": "0.62 (inactive)"}
{"sequence": "CGAGAUCGAGUACUCAACUTT against Vps39", "z-score": "-2.96 (active)"}
{"sequence": "GGUCUUUUCUAUUAUGGGATT against Strc", "z-score": "1.22 (inactive)"}
{"sequence": "GGUACUUAUGUGGAUUGGATT against Rint1", "z-score": "-0.272 (inactive)"}
{"sequence": "GGAGUGCAGUCACUAUUUGTT against Il2rg", "z-score": "-0.0154 (inactive)"}
{"sequence": "GGCAAGAAAGGACCAAUGGTT against Cln8", "z-score": "0.206 (inactive)"}
{"sequence": "GGCUUCCUUCAGUGAGAAUTT against 1810065E05Rik", "z-score": "-2.02 (active)"}
{"sequence": "GCACAAUGGUGUUAAGUCATT against Ado", "z-score": "2.3 (active)"}
{"sequence": "CCAAGAAUGCCCAGCAAGUTT against E4f1", "z-score": "2.39 (active)"}
{"sequence": "CCCAGAAGCCUUAUCGUCUTT against Mzt1", "z-score": "2.37 (active)"}
